Among the data in PubChem BioAssay (EPA / NIEHS) are outcome and AC50 values, retold here.

Structures are written as SMILES. Records with an inconclusive call do not appear. The source made the active and inactive calls. How the source made its calls, unless noted: active means hit-call score of the fitted dose curve at least 0.9, where 1 is the maximum; inactive means score below 0.9.

For test [1], the target named is Paired box protein Pax-6 (Homo sapiens) (UniProt P26367). Kind of test: ATG_Pax6_CIS: Attagene CIS-FACTORIAL HepG2 Assay for human Paired Box 6 (PAX6) (AID 2282956). Conditions: HepG2 CIS-FACTORIAL PAX6 reporter transcription, RNA readout; actives raise or lower the signal. The essentials: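 Multiplexed cis-reporter HepG2 system; 24 h treatment; reporter mRNA read by RT-PCR/CE fluorescence; bidirectional fit vs DMSO.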

A short description of test [2]: ATG_PXRE_CIS: Attagene CIS-FACTORIAL HepG2 Assay for human Pregnane X Receptor Element (PXRE) (AID 2282957). Conditions: HepG2 Attagene CIS-FACTORIAL PXRE reporter, mRNA; actives raise or lower the signal. In a few lines: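 HepG2 cells transiently transfected with cis-element-driven multiplexed reporter units; after 24 h chemical exposure, reporter mRNA measured by RT-PCR, 6-FAM labelling, HpaI digestion and capillary electrophoresis. Bidirectional fitting relative to DMSO.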

Test [3] in a line: ATG_PPRE_CIS: Attagene CIS-FACTORIAL HepG2 Assay for human Peroxisome Proliferator-activated Response Element (PPRE) (AID 2282958). Conditions: HepG2 PPRE cis-element reporter, Attagene transcription factor profiling; actives raise or lower the signal. The essentials:
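HepG2 cells are transiently transfected with multiplexed cis-promoter reporter units to report endogenous PPAR activity. After 24 h dosing, reporter mRNA is read by RT-PCR and capillary electrophoresis. Fitting is bidirectional against DMSO.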

Test [4] can be described thus: ATG_RORE_CIS: Attagene CIS-FACTORIAL HepG2 Assay for human RAR-related Orphan Receptor Element (RORE) (AID 2282959). Conditions: HepG2 Attagene cis-factorial RORE reporter, mRNA; actives raise or lower the signal. In a few lines:
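HepG2 cells carrying transiently transfected cis-regulated reporter units; RORE-driven reporter mRNA quantified 24 h post-dosing by RT-PCR, 6-FAM primer extension, HpaI digestion and capillary electrophoresis. Bidirectional fit versus DMSO.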

A short description of test [5]: ATG_Sox_CIS: Attagene CIS-FACTORIAL HepG2 Assay for human SRY-box transcription factor (SOX) (AID 2282960). Conditions: HepG2 Attagene cis-factorial SOX reporter, mRNA; actives raise or lower the signal. The essentials:
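HepG2 cells transiently transfected with multiple cis-regulated reporter units, then dosed for 24 h. Reporter mRNA quantified by RT-PCR, fluorescent labelling, HpaI digestion and capillary electrophoresis; bidirectional fit versus DMSO.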

Test [6] deals with Transcription factor Sp1 (Homo sapiens) (UniProt P08047). Kind of test: ATG_Sp1_CIS: Attagene CIS-FACTORIAL HepG2 Assay for human Specificity Protein 1 (Sp1) (AID 2282961). Conditions: HepG2 Sp1 cis-reporter transcription, actives raise or lower the signal. The essentials:
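HepG2 cells transiently transfected with multiplexed cis-regulated reporter constructs, chemical exposure 24 h. Reporter mRNA quantified by RT-PCR with capillary electrophoresis; bidirectional fit relative to DMSO.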

A short description of test [7]: ATG_SREBP_CIS: Attagene CIS-FACTORIAL HepG2 Assay for human Sterol Regulatory Element Binding (SREBP) (AID 2282962). Conditions: HepG2 Attagene cis-factorial SREBP reporter, mRNA; actives raise or lower the signal. The essentials: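 mRNA induction of transfected cis-promoter reporters in HepG2 cells, 24 h post-dose. Detection: RT-PCR with 6-FAM-labelled products, HpaI digest, capillary electrophoresis. DMSO served as negative control and baseline.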

The target of test [8] is Signal transducer and activator of transcription 3 (Homo sapiens) (UniProt P40763). Kind of test: ATG_STAT3_CIS: Attagene CIS-FACTORIAL HepG2 Assay for human Signal Transducer and Activator of Transcription 3 (STAT3) (AID 2282963). Conditions: HepG2, Attagene cis-factorial STAT3 reporter transcription; actives raise or lower the signal. The essentials:
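HepG2 cells transiently transfected with multiple cis-element-driven reporter units report endogenous transcription factor activity. After 24 h compound exposure, reporter mRNA is measured by RT-PCR, 6-FAM labelling, HpaI digestion and capillary electrophoresis. Fitted bidirectionally versus DMSO.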

Test [9] in a line: ATG_TA_CIS: Attagene CIS-FACTORIAL HepG2 Assay for human TA Basal Promoter (AID 2282964). Conditions: HepG2 Attagene CIS-factorial TA basal promoter reporter; actives raise or lower the signal. The essentials:
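Fluorescence from labelled RT-PCR reporter fragments, separated by capillary electrophoresis, gives the signal. Cells: HepG2 transiently carrying multiple reporter units, 24 h chemical dosing. Gain or loss relative to DMSO.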

Test [10] is described as follows: ATG_TCF_b_cat_CIS: Attagene CIS-FACTORIAL HepG2 Assay for human T-Cell-Factor with beta-catenin (TCF/b-cat) (AID 2282965). Conditions: HepG2 TCF/beta-catenin cis-reporter transcription, actives raise or lower the signal. The essentials:
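HepG2, transient MRTU transfection, cis-element-driven reporters (endogenous TFs). 24 h compound exposure. Readout: reporter mRNA by RT-PCR + 6-FAM primer extension, HpaI digest, capillary electrophoresis. Gain/loss fit vs DMSO baseline.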

Test [11] is described as follows: ATG_TAL_CIS: Attagene CIS-FACTORIAL HepG2 Assay for human TAL Basal Promoter (AID 2282966).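 Further: background control endpoint measuring basal TAL promoter reporter mRNA not a specific factor.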 Conditions: HepG2 Attagene cis-factorial TAL promoter reporter; actives raise or lower the signal. The essentials:
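HepG2 cells transiently transfected with multiplexed cis-promoter reporter units, dosed 24 h. Reporter mRNA quantified by RT-PCR, 6-FAM labelling, HpaI digestion and capillary electrophoresis; TAL basal promoter serves as background control, fitted bidirectionally versus DMSO.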

Test [12] is described as follows: ATG_TGFb_CIS: Attagene CIS-FACTORIAL HepG2 Assay for human Transforming Growth Factor (TGF) (AID 2282967). Conditions: HepG2 Attagene CIS TGFb reporter, mRNA transcription; actives raise or lower the signal. The essentials:
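Bidirectional fitting relative to DMSO gave the endpoint. Underlying data: reporter mRNA from HepG2 cells carrying transiently transfected cis-regulated reporter constructs, harvested 24 h after dosing and analyzed by RT-PCR and capillary electrophoresis.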

Test [13] is described as follows: ATG_VDRE_CIS: Attagene CIS-FACTORIAL HepG2 Assay for human Vitamin D Receptor Element (VDRE) (AID 2282968). Conditions: HepG2 VDRE cis-reporter transcription, actives raise or lower the signal. The essentials: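 Transiently transfected HepG2 cells carrying cis-regulated reporter transcription units were exposed for 24 h. Reporter mRNA was measured by RT-PCR with fluorescent labelling and capillary electrophoresis, and fitted in both directions against DMSO.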

In test [14] the target is Estrogen receptor (Homo sapiens) (UniProt P03372). Put plainly: ATG_ERa_TRANS: Attagene TRANS-FACTORIAL HepG2 Assay for human Estrogen Receptor alpha (ERa) (AID 2282970; active means hit-call score of the fitted dose curve at least 0.9, where 1 is the maximum). Conditions: HepG2 Attagene TRANS ERa GAL4 reporter, mRNA. In a few lines: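 HepG2 cells transiently transfected with multiplexed GAL4-UAS reporter units read out chimeric NR-Gal4 activity. After 24 h compound exposure, reporter mRNA was quantified by RT-PCR, 6-FAM labeling, HpaI digestion and capillary electrophoresis, relative to DMSO.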

Test [15] concerns the target X-box-binding protein 1 (Homo sapiens) (UniProt P17861). Kind of test: ATG_Xbp1_CIS: Attagene CIS-FACTORIAL HepG2 Assay for human X-box Binding Protein 1 (XBP1) (AID 2282972). Conditions: HepG2 XBP1 cis-element reporter, Attagene multiplex; actives raise or lower the signal. The essentials: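 Fluorescence-labelled cDNA fragments from reporter transcripts, separated by capillary electrophoresis, give the signal. Source: HepG2 cells transfected with promoter-driven reporter units, harvested 24 h post-dose. DMSO served as reference for bidirectional curve fitting.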

Test [16] in a line: ATG_M_19_TRANS: Attagene TRANS-FACTORIAL HepG2 Assay for M19 Transcription Factor (Internal Marker) (AID 2282974; active means hit-call score of the fitted dose curve at least 0.9, where 1 is the maximum). Conditions: HepG2 Attagene TRANS-FACTORIAL M19 internal marker reporter. In a few lines:
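HepG2 transiently transfected with GAL4-UAS multiplex reporter constructs, exposed 24 h; reporter RNA quantified by RT-PCR, 6-FAM labeling, HpaI digestion and capillary electrophoresis; internal background marker fitted upward versus DMSO.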

Test [17] can be described thus: ATG_PBREM_CIS: Attagene CIS-FACTORIAL HepG2 Assay for human Phenobarbital-responsive Enhancer Module (PBREM) (AID 2282955). Conditions: HepG2 PBREM cis-reporter, Attagene multiplexed transcription; actives raise or lower the signal. In a few lines: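 HepG2 cells transiently transfected with multiple cis-regulated reporter units measure endogenous transcription factor activity; 24 h compound exposure. Reporter mRNA quantified by RT-PCR, fluorescent labelling, HpaI digestion and capillary electrophoresis; bidirectional fit versus DMSO.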

Test [18] addresses Steroid hormone receptor ERR1 (Homo sapiens) (UniProt P11474). Kind of test: ATG_ERRa_TRANS: Attagene TRANS-FACTORIAL HepG2 Assay for human Estrogen-Related Receptor alpha (ERRa) (AID 2282971; active means hit-call score of the fitted dose curve at least 0.9, where 1 is the maximum). Conditions: HepG2 Attagene TRANS reporter, ERRa transactivation. The essentials: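 HepG2 cells transiently transfected with GAL4-UAS reporter units and chimeric NR-Gal4 constructs; after 24 hour compound incubation, reporter mRNA quantified by RT-PCR, fluorescent labelling and capillary electrophoresis, gain of signal versus DMSO.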

Chain of Estrogen receptor (Homo sapiens) (P03372 whole entry, looked up, the tested form may be a part): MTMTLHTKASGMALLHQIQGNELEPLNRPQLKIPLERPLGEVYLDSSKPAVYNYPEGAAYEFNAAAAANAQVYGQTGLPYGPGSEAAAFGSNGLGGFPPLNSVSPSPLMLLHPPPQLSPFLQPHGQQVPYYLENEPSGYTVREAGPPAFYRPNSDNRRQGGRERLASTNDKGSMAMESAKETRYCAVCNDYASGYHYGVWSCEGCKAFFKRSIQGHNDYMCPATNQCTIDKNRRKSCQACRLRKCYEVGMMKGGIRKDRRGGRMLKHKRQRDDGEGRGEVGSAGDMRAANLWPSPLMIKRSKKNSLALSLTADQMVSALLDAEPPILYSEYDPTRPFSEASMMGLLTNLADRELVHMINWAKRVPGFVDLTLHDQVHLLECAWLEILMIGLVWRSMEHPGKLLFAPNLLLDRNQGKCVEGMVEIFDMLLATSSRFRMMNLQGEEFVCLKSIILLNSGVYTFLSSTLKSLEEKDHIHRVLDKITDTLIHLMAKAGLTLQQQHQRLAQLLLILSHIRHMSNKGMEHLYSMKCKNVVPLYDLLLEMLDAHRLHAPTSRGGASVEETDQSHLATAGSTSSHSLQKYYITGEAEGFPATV
Chain of Transcription factor Sp1 (Homo sapiens) (P08047 whole entry, looked up): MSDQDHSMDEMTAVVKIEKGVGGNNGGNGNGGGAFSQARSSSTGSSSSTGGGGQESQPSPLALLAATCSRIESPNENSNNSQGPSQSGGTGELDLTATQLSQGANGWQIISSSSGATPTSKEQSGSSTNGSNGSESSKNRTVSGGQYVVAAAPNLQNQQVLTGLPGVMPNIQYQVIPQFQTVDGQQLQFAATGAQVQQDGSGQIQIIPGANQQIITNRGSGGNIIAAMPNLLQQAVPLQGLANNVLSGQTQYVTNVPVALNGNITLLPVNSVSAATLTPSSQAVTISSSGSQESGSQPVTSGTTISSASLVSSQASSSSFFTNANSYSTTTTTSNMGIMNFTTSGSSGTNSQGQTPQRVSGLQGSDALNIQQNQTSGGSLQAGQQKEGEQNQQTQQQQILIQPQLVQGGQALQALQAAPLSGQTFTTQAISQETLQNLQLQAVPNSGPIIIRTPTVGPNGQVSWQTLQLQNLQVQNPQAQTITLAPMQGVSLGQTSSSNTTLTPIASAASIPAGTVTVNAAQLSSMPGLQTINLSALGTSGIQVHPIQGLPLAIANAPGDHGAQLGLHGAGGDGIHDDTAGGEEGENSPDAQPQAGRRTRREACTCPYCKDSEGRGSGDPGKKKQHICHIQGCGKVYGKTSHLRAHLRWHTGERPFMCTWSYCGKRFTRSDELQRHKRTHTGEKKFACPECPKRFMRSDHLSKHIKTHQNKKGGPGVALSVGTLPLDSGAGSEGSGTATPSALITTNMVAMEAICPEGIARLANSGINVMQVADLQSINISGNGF
Chain of Paired box protein Pax-6 (Homo sapiens) (P26367 whole entry, looked up): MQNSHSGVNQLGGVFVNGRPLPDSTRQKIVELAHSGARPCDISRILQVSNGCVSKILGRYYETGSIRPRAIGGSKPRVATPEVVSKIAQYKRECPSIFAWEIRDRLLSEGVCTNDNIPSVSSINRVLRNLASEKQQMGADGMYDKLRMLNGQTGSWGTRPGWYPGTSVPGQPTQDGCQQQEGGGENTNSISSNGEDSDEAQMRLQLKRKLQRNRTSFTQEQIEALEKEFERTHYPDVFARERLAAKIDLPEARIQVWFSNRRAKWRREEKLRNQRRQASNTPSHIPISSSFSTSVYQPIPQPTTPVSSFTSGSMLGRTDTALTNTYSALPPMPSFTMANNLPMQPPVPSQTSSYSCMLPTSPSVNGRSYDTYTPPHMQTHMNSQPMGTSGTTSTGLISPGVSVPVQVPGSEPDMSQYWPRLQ
Chain of Steroid hormone receptor ERR1 (Homo sapiens) (P11474 whole entry, looked up, the tested form may be a part): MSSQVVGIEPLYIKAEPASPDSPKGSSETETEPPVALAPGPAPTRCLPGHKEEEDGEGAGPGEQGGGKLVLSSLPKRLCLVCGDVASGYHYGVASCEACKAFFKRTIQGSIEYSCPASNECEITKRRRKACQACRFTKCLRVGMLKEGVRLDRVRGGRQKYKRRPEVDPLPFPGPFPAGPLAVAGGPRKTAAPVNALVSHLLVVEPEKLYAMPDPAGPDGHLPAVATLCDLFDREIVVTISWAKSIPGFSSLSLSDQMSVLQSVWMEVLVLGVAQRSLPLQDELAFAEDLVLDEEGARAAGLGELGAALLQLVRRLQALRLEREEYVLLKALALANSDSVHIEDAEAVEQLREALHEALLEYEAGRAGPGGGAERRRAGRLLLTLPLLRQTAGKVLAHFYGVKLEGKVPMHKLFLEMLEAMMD
Chain of X-box-binding protein 1 (Homo sapiens) (P17861 whole entry, looked up, the tested form may be a part): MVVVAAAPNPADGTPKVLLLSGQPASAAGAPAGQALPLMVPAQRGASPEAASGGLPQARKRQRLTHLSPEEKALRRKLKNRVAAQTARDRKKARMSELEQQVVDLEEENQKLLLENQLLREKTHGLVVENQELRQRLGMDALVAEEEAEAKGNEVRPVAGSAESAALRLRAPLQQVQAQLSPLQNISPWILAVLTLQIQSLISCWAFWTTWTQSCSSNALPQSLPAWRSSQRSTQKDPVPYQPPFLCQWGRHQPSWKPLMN
Chain of Signal transducer and activator of transcription 3 (Homo sapiens) (P40763 whole entry, looked up): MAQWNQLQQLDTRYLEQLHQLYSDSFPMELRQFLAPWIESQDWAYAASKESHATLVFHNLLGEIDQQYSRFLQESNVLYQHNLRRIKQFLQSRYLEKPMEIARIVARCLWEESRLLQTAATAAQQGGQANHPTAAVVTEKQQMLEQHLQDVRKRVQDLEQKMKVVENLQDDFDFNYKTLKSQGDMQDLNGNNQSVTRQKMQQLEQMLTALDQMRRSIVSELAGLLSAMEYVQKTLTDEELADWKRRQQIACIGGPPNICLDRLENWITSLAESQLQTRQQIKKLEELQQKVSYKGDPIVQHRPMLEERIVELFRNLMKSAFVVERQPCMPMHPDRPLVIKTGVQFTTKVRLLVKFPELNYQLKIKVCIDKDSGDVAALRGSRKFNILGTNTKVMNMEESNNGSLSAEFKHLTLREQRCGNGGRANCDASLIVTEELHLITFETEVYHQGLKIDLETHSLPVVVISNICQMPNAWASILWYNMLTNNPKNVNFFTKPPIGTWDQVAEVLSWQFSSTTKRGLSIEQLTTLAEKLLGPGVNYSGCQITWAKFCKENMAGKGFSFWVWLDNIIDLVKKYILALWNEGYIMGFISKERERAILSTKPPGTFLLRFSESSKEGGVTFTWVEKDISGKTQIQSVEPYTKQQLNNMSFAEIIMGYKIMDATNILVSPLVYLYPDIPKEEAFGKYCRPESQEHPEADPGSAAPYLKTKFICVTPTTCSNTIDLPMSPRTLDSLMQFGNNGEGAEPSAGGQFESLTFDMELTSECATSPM

Turning to `Cc1cnc(C2=NC(C)(C(C)C)C(=O)N2)c(C(=O)O)c1` (stereo unspecified), the molecule was classed as inactive in test [1], in [3], in test [4], in [5], in test [6] and in [7]. For the same molecule, the outcome in test [8], in [9], in test [10], in test [11], in test [12] and in test [14] was inactive. Further, the molecule was classed as inactive in [15] and in test [16]. The AC50 – broadly, the midpoint of the concentration-response curve, whichever way the signal moves – in [2] was 24.8 µM (active); in test [13] it was 50 µM (active).
With `CC(C)NC(=O)N1CC(=O)N(c2cc(Cl)cc(Cl)c2)C1=O`, the AC50 in test [17] is 11.8 µM (active); in [2] it was 5.44 µM (active); in test [3], 23.2 µM (active). In addition, the molecule was called inactive in test [1], in test [4], in test [5], in test [6], in test [7] and in [8]. Moreover, the call in test [9], in test [10], in test [11], in [12], in [18] and in test [15] was inactive. Besides, the molecule was classed as inactive in test [16].
For the molecule `O=C1C2CC=CCC2C(=O)N1SC(Cl)(Cl)Cl` (stereo unspecified), the result in [17], in [1], in [2], in [3], in test [5] and in [6] was inactive. Moreover, the call in test [7], in [8], in test [9], in [10], in test [11] and in [12] was inactive. The molecule was classed as inactive in test [14], in test [18], in [15] and in test [16].
For `CCC(C)n1c(=O)[nH]c(C)c(Br)c1=O` (stereo unspecified), the outcome in test [17], in test [1], in test [4], in test [5], in [6] and in test [7] was inactive. The result in test [8], in [9], in [10], in test [11], in test [12] and in test [13] was inactive. Further, the call in test [14], in test [18], in test [15] and in [16] was inactive. Moreover, the AC50 in [2] was 50 µM (active).
In the case of `CC(C)N1C(=O)c2ccccc2NS1(=O)=O`, the molecule was called inactive in test [1], in test [3], in [4], in test [5], in [6] and in test [8]. For the same molecule, the result in test [9], in test [10], in [11], in test [12], in test [14] and in test [18] was inactive. The molecule was classed as inactive in [15]. Moreover, the AC50 is 12.1 µM (active) in [2] and 50 µM (active) in [7].
As to `CC(C)(C)C(=O)C(Oc1ccc(Cl)cc1)n1cncn1` (stereo unspecified), the AC50 is 19.5 µM (active) in test [17], 5.02 µM (active) in test [2], 50 µM (active) in [3] and 18.5 µM (active) in [14]. Besides, the molecule was called inactive in test [1], in test [4], in [5], in test [6], in test [7] and in test [8]. Moreover, the molecule was classed as inactive in [9], in [10], in test [11], in test [12], in test [15] and in test [16].
In the case of `CC1(C)CON(Cc2ccccc2Cl)C1=O`, the outcome in test [17], in test [1], in [5], in test [6], in test [7] and in test [8] was inactive. Further, the call in test [9], in [10], in test [11], in test [12], in test [15] and in test [16] was inactive. The AC50 in test [2] is 14.8 µM (active); in [3], 50 µM (active); in test [4], 13.4 µM (active); in [14], 66.7 µM (active).
Consider `CN/C(=N\[N+](=O)[O-])NCc1cnc(Cl)s1`, for which the result in [17], in test [1], in test [2], in [4], in [5] and in [6] was inactive. Further, the call in [7], in [8], in [9], in [10], in test [11] and in test [12] was inactive. In addition, the molecule was called inactive in test [14] and in test [15].
